Measured values reported in ChEMBL document CHEMBL4513141, “CO-ADD screening of NIH (USA) - Clinical Collection” (2021).
Potency and affinity values are given separately.

Assays:
Staphylococcus aureus = settings: Concentration 20 uM; ASSAY_TEST Inhibition of Bacterial Growth; detection method Absorption (OD600); MEDIA CAMHB; plate type 384well; NBS; CORNING #3640; time 18 hr
Escherichia coli = settings: Concentration 20 uM; ASSAY_TEST Inhibition of Bacterial Growth; detection method Absorption (OD600); MEDIA CAMHB; plate type 384well; NBS; CORNING #3640; time 18 hr

SMILES | Inhibition (Staphylococcus aureus) [%] | Inhibition (Escherichia coli) [%]
COc1ccc2cc(CCC(C)=O)ccc2c1 [NABUMETONE] | 14 | 3.66
CC[N+](C)(CC)CCOC(=O)C(O)(c1ccccc1)C1CCCCC1.[Br-] (configuration not stated) [OXYPHENONIUM BROMIDE] | 12.65 | 3.27
O.OC[C@H]1O[C@@H](n2cnc3c(NC4CCCC4)nc(Cl)nc32)[C@@H](O)C1O (some centres not stated) | 16.71 | -5.97
COc1ccc2[nH]c([S+]([O-])Cc3ncc(C)c(OC)c3C)nc2c1 (configuration not stated) [OMEPRAZOLE] | 3.38 | -0.65
CNCCCN1c2ccccc2CCc2ccccc21.Cl [DESIPRAMINE HYDROCHLORIDE] | 7.54 | -0.24
CC(=O)OCC(=O)[C@@]1(O)CC[C@H]2[C@@H]3CCC4=CC(=O)C=C[C@]4(C)[C@H]3[C@@H](O)C[C@@]21C [PREDNISOLONE ACETATE] | 11.59 | 1.81
CC[C@@]1(O)C(=O)OCc2c1cc1n(c2=O)Cc2cc3c(CN(C)C)c(O)ccc3nc2-1.Cl [TOPOTECAN HYDROCHLORIDE] | 12.09 | 3.87
CCCCC(=O)OC1(C(=O)CO)CCC2C3CCC4=CC(=O)CCC4(C)C3C(O)CC21C (configuration not stated) | 4.02 | 3.22
Cl.c1ccc(CC2=NCCN2)cc1 [TOLAZOLINE HYDROCHLORIDE] | 7.13 | 4.19
CC1=C(/C=C/C(C)=C/C=C/C(C)=C/C(=O)O)C(C)(C)CCC1 [TRETINOIN] | 13.92 | 7.4
CC(=O)OCC(=O)[C@@]1(O)CC[C@H]2[C@@H]3C[C@H](C)C4=CC(=O)C=C[C@]4(C)[C@H]3[C@@H](O)C[C@@]21C [METHYLPREDNISOLONE ACETATE] | 6.17 | -0.44
CC=CC(=O)N(CC)c1ccccc1C | 8.78 | 0.72
COC(=O)C1=C(C)NC(C)=C(C(=O)OCCN(C)Cc2ccccc2)C1c1cccc([N+](=O)[O-])c1.Cl (configuration not stated) [NICARDIPINE HYDROCHLORIDE] | -1.65 | 2.23
C[C@@H]1O[C@@H](OC[C@H]2O[C@@H](Oc3c(-c4ccc(O)c(O)c4)oc4cc(O)cc(O)c4c3=O)[C@H](O)[C@@H](O)[C@@H]2O)[C@H](O)[C@H](O)[C@H]1O [RUTIN] | 17.86 | 2.05
COC1=CC(=O)C[C@@H](C)[C@]12Oc1c(Cl)c(OC)cc(OC)c1C2=O [GRISEOFULVIN] | 7.83 | 2.08
CN1C(=O)CC[C@H]1c1cccnc1 [COTININE] | -20.45 | 7.12
CC(C)NCC(O)COc1ccc(CCOCC2CC2)cc1.Cl (configuration not stated) [BETAXOLOL HYDROCHLORIDE] | 7.41 | 0.81
CC(=O)OCC(=O)[C@@]1(O)CC[C@H]2[C@@H]3CCC4=CC(=O)CC[C@]4(C)[C@H]3C(=O)C[C@@]21C [CORTISONE ACETATE] | 12.24 | 5.41
Clc1ccc2c(c1)C(N1CCNCC1)=Nc1ccccc1O2 [AMOXAPINE] | 3.79 | 7
C[C@H]1[C@@H](OC(=O)CCC(=O)O)O[C@@H]2O[C@@]3(C)CC[C@H]4[C@H](C)CC[C@@H]1[C@@]24OO3 | -17.43 | 12.24
Cc1nc2n(c(=O)c1CCN1CCC(c3noc4cc(F)ccc34)CC1)CCCC2 [RISPERIDONE] | 4.53 | 2.58
N=c1cc(N2CCCCC2)nc(N)n1O | 14.68 | -3.43
CS(=O)(=O)c1ccc(-c2cc(Br)sc2-c2ccc(F)cc2)cc1 [DUP-697] | 14.13 | -0.37
CN1CCC(=C2c3ccccc3CC(=O)c3sccc32)CC1.O=C(O)/C=C/C(=O)O [KETOTIFEN FUMARATE] | 6.88 | 3.55
CS(=O)(=O)O.Cc1c(O)cccc1C(=O)N[C@@H](CSc1ccccc1)[C@H](O)CN1C[C@H]2CCCC[C@H]2C[C@H]1C(=O)NC(C)(C)C [NELFINAVIR MESYLATE] | 8.63 | 1.35
COc1ccc2c(c1)c(CC(=O)O)c(C)n2C(=O)c1ccc(Cl)cc1.O | 8.16 | 7.22
